Experimental data reported in PubChem BioAssay.
Values joined by “and” are separate entries in the source; they are usually repeats but may differ in a detail not shown here. Identical values can stand only once. Active and inactive are the calls of the source.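 How the source made its calls, unless noted: active means inhibition at or above 50% relative to wild type and mutant plate controls; inactive means inhibition below 50%.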

How the values were obtained:
[1] = inhibitors of TNFa-induced NFkB p65 translocation, primary screen, imaging, HUVEC, MLSMR starter and 10KST1 sets (AID 438;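 active means inhibition above 20% together with a positive visual image hit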;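 further: compound added about 3h40 before a 20 min TNFalpha stimulation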;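 on inhibition: signal is the nuclear over cytoplasmic p65 intensity ratio per well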); details: HUVEC TNFa-induced p65 nuclear translocation; cell count: measured here: nuclei count (cytotoxicity indicator), at 2.08 µM; inhibition: at 2 µM, stronger effect = higher value, 0% TNFa-plus-vehicle, 100% no-TNFa wells
[2] = inhibitors of mutant huntingtin aggregation, primary screen, imaging, exon1htt(103Q)mCFP cells, high-content imaging (AID 483;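 active means visual image review flags a hit and inhibition of aggregation exceeds 20%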;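 further: compound exposure lasted 3 days before fixation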;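 on nuclei count: percent of the per-plate median nuclei count of sample wells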); details: exon1htt(103Q)mCFP cell line, aggregate imaging, at 2 µM; inhibition of aggregation: stronger effect = higher value; nuclei count: measured here: cell count, toxicity
[3] = inhibitors of E-selectin induction by TNFa, primary screen, imaging, HUVEC, immunofluorescence, MLSMR starter and 10KST1 sets (AID 487;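 active means visually confirmed hit in the image check and inhibition above 20%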;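 on inhibition: signal is fraction of cell area covered by stained E-selectin grains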;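 on nuclei count: 100% = median nuclei count of all wells on the same plate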); details: HUVEC TNFalpha-induced E-selectin immunofluorescence imaging, at 2 µM; inhibition: stronger effect = higher value; nuclei count: measured here: cell number, toxicity
[4] = DUSP6 inhibitors restoring Erk phosphorylation by chemical complementation, primary imaging in DUSP6-transfected HeLa (AID 609;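 active means compounds giving at least 50% inhibition in the cell-based MKP-3 phosphatase rescue imaging test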;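 on inhibition: phospho-Erk level distribution per well compared with pooled transfected vehicle control wells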); details: HeLa MKP-3 transfected, phospho-Erk imaging KS statistic, at 10 µM, cells stimulated with TPA for 15 min
[5] = molecular target: Dual specificity protein phosphatase 6 (Homo sapiens) (UniProt Q16828); assay: as above; details: HeLa MKP-3 transfected, phospho-Erk imaging KS statistic; at 10 µM; stronger effect = higher value; cells stimulated with TPA for 15 min
[6] = molecular target: Voltage-gated potassium channel subunit beta-2 (Rattus norvegicus) (UniProt P62483); assay: KvBeta enzyme negative modulators, primary screen, biochemical, NADPH fluorescence (AID 622;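 active means fluorescence slope higher than the sample average by over 3 SD, cut at about -0.22 in these data, passing the limit was not always enough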;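 further: slope of raw intensity against log time taken from 70 to 1610 s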); details: recombinant KvBeta, 4-cyanobenzaldehyde reduction, at 10 µM, stronger effect = higher value
[7] = molecular target: Voltage-gated potassium channel subunit beta-2 (Rattus norvegicus) (UniProt P62483); assay: KvBeta positive modulators, primary screen, biochemical, NADPH fluorescence (AID 623;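 active means NADPH fluorescence slope more negative than the mean of all samples by about 3 SD, 99.7% confidence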;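 further: fluorescence intensity change per second fitted from 20 to 320 s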); details: Recombinant KvBeta, NADPH fluorescence decrease slope, 10 min; at 10 µM; stronger effect = lower value
[8] = molecular target: Alpha-2C adrenergic receptor (Homo sapiens) (UniProt P18825); assay: modulators of alpha2C/GIRK thallium flux, primary screen, cell-based, HEK293 alpha2C/GIRK1/2 (AID 624;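 active means fluorescence slope after compound addition differing from the mean of all screened samples at 99.7% confidence, in either direction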;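 further: slope of fluorescence ratio to pre-addition baseline per second over 15 to 24 s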); details: thallium flux BTC fluorescence, at 10 µM, actives lie on both sides
[9] = inhibitors of larval lipid processing in zebrafish, primary screen, whole organism, PED6 fluorescence, gall bladder and intestine (AID 686;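 active means a full or partial loss of lipid-probe fluorescence in the fish gall bladder, intestine or both, judged by eye; inactive means no fluorescence loss, or compound toxic to the fish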;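 further: larvae 5 to 7 days old with five fish per well; signal comes from phospholipase A2 cleavage of quenched PED6 carried via bile; overnight exposure to compound and PED6 before scoring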); details: Zebrafish larvae PED6 lipid processing, fluorescence scoring; screened at 20 µM (by protocol)
[10] = inhibitors of Chlamydomonas gravitaxis, primary screen, whole organism, Chlamydomonas reinhardtii, WT vs cilia-less mutant, absorbance, 96-well (AID 463189); details: OD600 absorbance, 2 days, at 10 µM, stronger effect = higher value;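 further: 0% = wild type cc124 cells in DMSO and 100% = ciliumless bld1 mutant cells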
[11] = inhibitors of Sendai virus-induced IRF3 signaling, primary screen, TLR/RLR signaling modifier project, cell-based, Sendai virus stimulus, luciferase, 10K MLSCN set (AID 602276;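 active means inhibition at or above 50% at 10 µM; inactive means inhibition below 50%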;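 further: firefly luciferase from ISG56 promoter only with Renilla not read in this screen; 0% = Sendai virus plus DMSO and 100% = medium plus DMSO without virus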); details: HEK293 RL24 IRF3 luciferase reporter, at 10 µM, stronger effect = higher value
[12] = inhibitors of poly I:C-induced TLR3 signaling, primary screen, cell-based, poly I:C stimulus, luciferase, 10K MLSCN set (AID 602277;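 active means inhibition of the reporter signal at or above 50%; inactive means inhibition below 50%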); details: HEK293-TLR3 RL24 IRF3 luciferase reporter, at 10 µM, stronger effect = higher value
[13] = measured here: cell density z-score
[14] = measured here: nuclear c-Myc green intensity z-score
[15] = measured here: nuclear pErk red intensity z-score, stronger effect = higher value

Sequence of Dual specificity protein phosphatase 6 (Homo sapiens) (Q16828 whole entry, looked up): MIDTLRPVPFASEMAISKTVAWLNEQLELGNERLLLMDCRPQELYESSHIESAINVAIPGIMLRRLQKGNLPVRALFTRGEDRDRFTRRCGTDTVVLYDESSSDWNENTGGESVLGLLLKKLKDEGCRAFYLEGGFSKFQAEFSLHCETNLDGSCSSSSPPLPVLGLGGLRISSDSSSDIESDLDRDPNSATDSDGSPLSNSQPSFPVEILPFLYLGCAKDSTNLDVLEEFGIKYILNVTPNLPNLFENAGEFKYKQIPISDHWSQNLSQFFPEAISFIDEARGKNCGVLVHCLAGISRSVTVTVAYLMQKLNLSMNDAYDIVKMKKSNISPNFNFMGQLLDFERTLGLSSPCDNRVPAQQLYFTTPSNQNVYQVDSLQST
Sequence of Alpha-2C adrenergic receptor (Homo sapiens) (P18825 whole entry, looked up): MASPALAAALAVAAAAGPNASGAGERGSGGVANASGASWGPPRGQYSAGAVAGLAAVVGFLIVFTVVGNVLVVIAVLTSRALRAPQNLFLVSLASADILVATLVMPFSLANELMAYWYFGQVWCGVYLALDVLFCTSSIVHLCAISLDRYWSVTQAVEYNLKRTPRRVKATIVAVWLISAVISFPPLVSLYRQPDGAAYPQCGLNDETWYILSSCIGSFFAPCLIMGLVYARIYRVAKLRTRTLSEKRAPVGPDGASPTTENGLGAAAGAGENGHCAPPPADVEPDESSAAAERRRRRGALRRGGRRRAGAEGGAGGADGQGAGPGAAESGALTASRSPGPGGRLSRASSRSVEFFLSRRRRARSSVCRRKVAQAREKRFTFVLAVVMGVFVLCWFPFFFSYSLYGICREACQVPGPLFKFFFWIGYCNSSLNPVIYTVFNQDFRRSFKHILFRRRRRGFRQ
Sequence of Voltage-gated potassium channel subunit beta-2 (Rattus norvegicus) (P62483 whole entry, looked up): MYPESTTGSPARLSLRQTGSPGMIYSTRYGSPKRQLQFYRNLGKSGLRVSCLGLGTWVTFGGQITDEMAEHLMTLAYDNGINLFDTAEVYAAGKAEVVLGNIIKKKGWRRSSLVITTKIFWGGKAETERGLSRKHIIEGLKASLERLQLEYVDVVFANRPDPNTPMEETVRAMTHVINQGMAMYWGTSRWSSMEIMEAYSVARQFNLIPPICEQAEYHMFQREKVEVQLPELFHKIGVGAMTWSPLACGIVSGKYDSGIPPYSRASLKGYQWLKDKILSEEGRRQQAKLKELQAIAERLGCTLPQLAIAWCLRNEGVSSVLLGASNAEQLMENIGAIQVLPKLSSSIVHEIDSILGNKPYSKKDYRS

Structure (SMILES)	cell count [1]	inhibition [1]	inhibition of aggregation [2]	nuclei count [2] [%]	inhibition [3]	nuclei count [3] [%]	z-score [4, 13]	z-score [4, 14]	z-score [4, 15]	inhibition [5]	fluorescence slope [6]	NADPH fluorescence slope [7]	slope [8]	outcome [9]	inhibition [10]	inhibition [11]	inhibition [12]
Cc1nc(NS(=O)(=O)c2ccccc2)sc1NC(=O)OC(C)C	364	-12.7% (inactive)	-9.8% (inactive)	108	-118% (inactive)	138	-0.163	-0.612	0.551	17.5% (inactive)	-0.415 (inactive)	1e-05 (inactive)	0.00272 (inactive)	inactive	16.7% (inactive)	2.77% (inactive)	9.41% (inactive)
CCOC(=O)/C(C#N)=C1\Nc2ccccc2N=C1N(CC(C)C)CC(C)C	586	-7.3% (inactive)	-2.5% (inactive)	105	-92.9% (inactive)	148	-0.677	-0.872	-0.406	3.56% (inactive)	-0.524 (inactive)	-3.1e-05 (inactive)	0.00419 (inactive)	inactive	1.92% (inactive)	-5.84% (inactive)	-1.84% (inactive)
O=C(OCC#CCSc1nnc(-c2ccccc2)o1)c1cccs1	281	-2.4% (inactive)	8.9% (inactive)	95.4	-178% (inactive)	132	-0.348	0.84	0.574	3.66% (inactive)	-0.396 (inactive)	-4e-05 (inactive)	0.00513 (inactive)	inactive	-3.45% (inactive)	-0.522% (inactive)	1.31% (inactive)
Cn1nnnc1SCC1=C(C(=O)O)N2C(=O)[C@@H](NC(=O)[C@H](O)c3ccccc3)[C@H]2SC1	634	-4% (inactive)	-4.8% (inactive)	106	-44% (inactive)	107	1.21	1.9	-1.92	11.3% (inactive)	-0.45 (inactive)	-5.3e-05 (inactive)	0.00577 (inactive)	inactive	22.9% (inactive)	10.3% (inactive)	42% (inactive)
CN=c1sc2ccccc2n1CC(O)COCc1ccco1 (stereo not given)	575	0.4% (inactive)	6.5% (inactive)	98.5	-71.1% (inactive)	138	0.277	0.426	0.235	1.04% (inactive)	-0.302 (inactive)	-1.1e-05 (inactive)	0.00567 (inactive)	inactive	7.79% (inactive)	12.5% (inactive)	29.1% (inactive)
C[N+](C)(C)CCOP(=O)([O-])OC[C@H](O)CO	713	-2.4% (inactive)	-22.9% (inactive)	105	-60.7% (inactive)	109	0.542	0.427	-0.871	15.3% (inactive)	-0.472 (inactive)	-5.7e-05 (inactive)	0.00513 (inactive)	inactive	27.2% (inactive)	-4.92% (inactive)	-2.18% (inactive)
CCCOc1cccc(-c2nnc(N)s2)c1	605	-3.6% (inactive)	-31.3% (inactive)	108	-83.5% (inactive)	111	0.352	-0.262	-0.207	-11.5% (inactive)	-0.443 (inactive)	-5.5e-05 (inactive)	0.00934 (inactive)	inactive	-3.59% (inactive)	-30.1% (inactive)	-65.7% (inactive)
CCNC(=O)N(C)c1nncnc1C(=O)NC	435	-12.6% (inactive)	6.9% (inactive)	105	-11.1% (inactive)	105	0.426	0.386	0.174	2.92% (inactive)	-0.505 (inactive)	-4.4e-05 (inactive)	0.00736 (inactive)	inactive	35.2% (inactive)	18.1% (inactive)	22.2% (inactive)
CC(COc1ccccc1)NC(C)C(O)c1ccc(O)cc1 (stereo not given)	534	-7.4% (inactive)	-13.1% (inactive)	100	-135% (inactive)	121	-1.06	-0.532	0.827	-12.3% (inactive)	-0.54 (inactive)	4.6e-06 (inactive)	0.00639 (inactive)	inactive	-3.83% (inactive)	-5.16% (inactive)	-30% (inactive)
CC1=NN(c2ccccc2)C(=O)C1	619	-5.9% (inactive)	2.5% (inactive)	98	-82.4% (inactive)	130	0.599	-0.649	1.01	9.37% (inactive)	-0.432 (inactive)	5.3e-06 (inactive)	0.00466 (inactive)	inactive	11.5% (inactive)	-68.4% (inactive)	52% (active)
Cc1cccc(OCC(=O)N2CCC(N3CCCCCC3)CC2)c1	395	-7.8% (inactive)	17.2% (inactive)	97.5	-247% (inactive)	128	1.59	1.35	-0.179	5.57% (inactive)	-0.384 (inactive)	-4.7e-05 (inactive)	0.00464 (inactive)	inactive	17.1% (inactive)	-0.464% (inactive)	3.84% (inactive)
CCCCCC(=O)N1CC2(C)CN(C(=O)CCCCC)CC(C)(C1)C2=O	482	3.2% (inactive)	-8.1% (inactive)	97.5	-94.9% (inactive)	101	0.798	0.672	0.65	7.42% (inactive)	-0.352 (inactive)	-4.5e-05 (inactive)	0.00564 (inactive)	inactive	24% (inactive)	6.58% (inactive)	21.5% (inactive)
O=C(CCNNC(=O)c1ccncc1)NCc1ccccc1	595	2.2% (inactive)	-4.6% (inactive)	104	-81.8% (inactive)	117	-1.05	-0.737	0.12	8% (inactive)	-0.485 (inactive)	-7.6e-05 (inactive)	0.00448 (inactive)	inactive	4.6% (inactive) and 1.15% (inactive)	-7.31% (inactive)	21.4% (inactive)
Cc1cc(N2CCN(C3CCCC3)CC2)n2c(nc3ccccc32)c1C#N	582	-4.5% (inactive)	36.4% (active)	57.7	6.5% (inactive)	110	1.58	0.862	-0.0668	17.8% (inactive)	-0.33 (inactive)	-3.1e-05 (inactive)	0.00579 (inactive)	inactive	-3.52% (inactive)	24.6% (inactive)	39% (inactive)
Cn1cc(NC(=O)c2cc(NC(=O)c3cc(NC=O)cn3C)cn2C)cc1C(=O)NCCC(=N)N	571	-3.6% (inactive)	-13.8% (inactive)	96.4	-15.4% (inactive)	95.1	-1.3	0.0863	-0.177	-0.493% (inactive)	-0.499 (inactive)	-3.2e-05 (inactive)	0.00517 (inactive)	inactive	-16.5% (inactive)	19.8% (inactive)	37.3% (inactive)
CCN(CC)c1ccc(-c2nn3c(-c4cccnc4)nnc3s2)cc1	508	-7.3% (inactive)	-31.1% (inactive)	10	-247% (inactive)	120	0.463	-0.276	0.497	-6.06% (inactive)	-0.39 (inactive)	-8.4e-05 (inactive)	0.00633 (inactive)	inactive	128% (active)	49.1% (inactive)	7.63% (inactive)
C[C@@H]1C[C@H]2[C@@H]3C[C@H](F)C4=CC(=O)C=C[C@]4(C)[C@@]3(F)[C@@H](O)C[C@]2(C)[C@@]1(O)C(=O)COC(=O)C(C)(C)C	563	1.4% (inactive)	-3% (inactive)	51.7	-36.8% (inactive)	92.6	0.404	-0.122	-1.39	5.42% (inactive)	-0.475 (inactive)	-6.6e-05 (inactive)	0.00583 (inactive)	inactive	-9.6% (inactive)	2.87% (inactive)	35.9% (inactive)
CO[C@H]1C=CO[C@@]2(C)Oc3c(C)c(O)c4c(O)c(c(C=NN5CCN(C)CC5)c(O)c4c3C2=O)NC(=O)C(C)=CC=C[C@H](C)[C@H](O)[C@@H](C)[C@@H](O)[C@@H](C)[C@H](OC(C)=O)[C@@H]1C	652	-3.9% (inactive)	-21% (inactive)	108	-93.2% (inactive)	125	-0.406	1.71	0.381	13.3% (inactive)	-0.556 (inactive)	4.3e-06 (inactive)	0.00466 (inactive)	inactive	10.8% (inactive)	33.7% (inactive)	49.7% (inactive)
COc1ccc(CCN(C)CCCC(C#N)(c2cc(OC)c(OC)c(OC)c2)C(C)C)cc1OC (stereo not given)	602	1.1% (inactive)	6% (inactive)	88.6	-34.1% (inactive)	114	2.13	0.829	-0.736	30.1% (inactive)	-0.466 (inactive)	-1e-05 (inactive)	0.00502 (inactive)	inactive	4.56% (inactive) and -3.63% (inactive)	3.72% (inactive)	17% (inactive)
COCCOC(=O)c1c(C)nc(SCC(=O)Nc2ccc(OC)cc2)c(C#N)c1-c1ccco1	386	-17.9% (inactive)	-11.5% (inactive)	76	-23.1% (inactive)	90	-0.584	-0.072	-0.599	-6.59% (inactive)	-0.422 (inactive)	-2.9e-05 (inactive)	0.00733 (inactive)	inactive	-0.332% (inactive)	16.9% (inactive)	12.1% (inactive)
